Compound activity deposited in PubChem by Sanford-Burnham Center for Chemical Genomics.
Hits are enriched below; roughly 31% of the tested compounds scored in any of these assays.
PLAP activator: activates human placental alkaline phosphatase; purified PLAP enzyme, luminescent substrate read-out; hits give high values; activation fold at 20 µM; 96,000 tested, 1.2% active; in the data active means activation fold above about 2
CYP2C19 inhib: blocks human cytochrome P450 2C19. CYP2C19 Supersomes, luciferin-H EGE luminescence, 30 min. inhibition, % at 5 µM. 96,000 tested, 21% active. AID 778;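 active means CYP2C19 inhibition above a set limit at 5 µM in the primary screen, cut at about 50% in these data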;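 further: plate controls were negative control wells for no effect and 2.5 mM tranylcypromine positive control for full effect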
CYP2C9 inh: inhibitors of human CYP2C9; 96,000 tested, 20% active; inhibition, % at 5 µM; AID 777; CYP2C9 Supersomes, luciferin-H conversion, luminescence;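 active means blocking of liver enzyme CYP2C9 beyond about 50% at 5 µM, limit read from the data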
CYP2C19 act: cytochrome P450 2C19 (human) activation. recombinant CYP2C19, luciferin-H EGE luminescence; hits give high values; 0 = fully inhibited enzyme, 1 = untreated enzyme. activation factor at 5 µM. 96,000 tested, under 10 active. AID 1025;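 active means activation factor of at least 2 at 5 µM in the primary screen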;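 further: 0 = wells with 2.5 mM tranylcypromine and 1 = vehicle-only wells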
CYP2C9 act: activators of human CYP2C9; 96,000 tested, 1.4% active; activation factor at 5 µM; recombinant CYP2C9, luciferin-H conversion, luminescence; hits give high values; factor 1 = untreated enzyme, 0 = blocked; P11712;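 active means activation factor of 2 or more for CYP2C9 at a 5 µM dose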;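 further: 0 = sulfaphenazole-blocked wells and 1 = vehicle-only wells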
The depositor's hits bear a star.

SMILES	PLAP activator	CYP2C19 inhib	CYP2C9 inh	CYP2C19 act	CYP2C9 act
COc1ccccc1N(CC(=O)NC(C)(C)C)C(=O)Cn1nnc(-c2ccc(C)o2)n1	1.3	18	22	0.8	0.8
Cc1ccc(OCCCCn2cnc3ccccc32)c(C)c1	1.2	35	38	0.7	0.6
CC1CCCCN1S(=O)(=O)c1cccc2cccnc12 (configuration not stated)	1	79*	-289	0.2	3.9*
N#CCSc1nnc(Cc2cccs2)n1C1CCCCC1	0.9	6	20	0.9	0.8
COc1ccccc1NC(=O)CSc1ncn(-c2ccccc2)n1	0.7	76*	19	0.2	0.8
CC1CCCN(S(=O)(=O)c2cccc(-c3cn4cccnc4n3)c2)C1 (configuration not stated)	0.9	27	24	0.7	0.8
Cc1ccc(C)c(N(CC(=O)NCCC2=CCCCC2)S(C)(=O)=O)c1	1.2	31	36	0.7	0.6
CCOc1ccc(-n2c(SCC(=O)Nc3ccc4c(c3)OCCO4)nc3c(c2=O)SCC3)cc1	0.7	77*	63*	0.2	0.4
COc1ccc(Cl)cc1C(=O)NCC(C)C	1.1	14	-213	0.9	3.1*
O=C(O)CCCC(=O)Nc1c(F)c(F)c(F)c(F)c1F	1	5	8	1	0.9
COc1cccc(NC(=O)c2cccs2)c1	0.8	54*	29	0.5	0.7
O=C(CN1C(=O)CCC1=O)Nc1ccc2c3c(cccc13)CC2	0.8	-11	-14	1.1	1.1
COC(=O)c1c(C)[nH]c(C(=O)C(C)Sc2nnc(-c3cc(OC)c(OC)c(OC)c3)o2)c1C (configuration not stated)	1.4	40	72*	0.6	0.3
O=C1NC(=S)SC1=C1CCCCCC1	1.3	13	20	0.9	0.8
Cc1nnc(NC(=O)C(C)Oc2ccc3c(C)cc(=O)oc3c2)s1 (configuration not stated)	1.4	12	94*	0.9	0.1
CCOCCCNC(=O)C1CCN(C(=O)Nc2ccc(Cl)cc2)CC1	1.3	-9	-9	1.1	1.1
N#C/C(=C\c1cn(CCOc2ccccc2)c2ccccc12)C(=O)NCc1ccco1	0.8	11	44	0.9	0.6
OC(C#Cc1ccccn1)c1cccs1 (configuration not stated)	0.9	23	11	0.8	0.9
COc1cc(NC(=O)C2CCCCC2)c(OC)cc1NC(=O)CCC(=O)NCc1ccco1	1.2	1	6	1	0.9
CC1(C)N=C(c2cccc(F)c2)C(=O)N1	0.9	60*	11	0.4	0.9
Cc1nc2ccc(NC(=O)c3ccc(F)c(S(=O)(=O)N4CCOCC4)c3)cc2s1	0.9	18	27	0.8	0.7
CC(C)CC(=O)c1c[nH]c(C(=O)NCCc2ccccn2)c1	1.1	-6	-4	1.1	1
O=C(Nc1ncc([N+](=O)[O-])s1)C1CCN(S(=O)(=O)c2cnc[nH]2)CC1	0.8	48	97*	0.5	0
O=C(N/N=C/c1ccc(Cl)cc1)Nc1ccccc1	1	-4	5	1	0.9
O=C1CCCc2[nH]nc(-c3cccnc3)c21	1.2	-12	-6	1.1	1.1
SMILES	PLAP activator	CYP2C19 inhib	CYP2C9 inh	CYP2C19 act	CYP2C9 act
Cc1cc(C)nc(NCC(O)COc2ccccc2C)n1 (configuration not stated)	1.4	87*	9	0.1	0.9
O=C(c1cccs1)N1CCCc2ccccc21	0.9	64*	37	0.4	0.6
CC(C)C(=O)Nc1cccc(C(=O)Nc2nnc(C(C)(C)C)s2)c1	1	-5	19	1.1	0.8
Cc1onc(-c2ccccc2)c1C(=O)Nc1sc2c(c1C#N)CCC(C)C2 (configuration not stated)	1.2	21	92*	0.8	0.1
CC1CN(S(=O)(=O)c2cccc(-c3csc(-c4ccccc4)n3)c2)CC(C)O1 (configuration not stated)	1.5	20	58*	0.8	0.4
N/C(=N\S(=O)(=O)c1cccs1)c1ccccc1	0.9	92*	-47	0.1	1.5
